The nature of assay [1]: E. coli DRC41 culture turbidity changes, primary screen, E. coli filamentation inducer project, strain DRC41, OD650, 48 h (AID 1152).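 Note: E. coli MC1000 strain DRC41 lacking acrAB efflux pump and sulA.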 Conditions: E. coli DRC41 (acrAB sulA), higher = more signal, called active from +8 up or from −8 down.
The nature of assay [2]: small-molecule binders of probe aLefty1, primary screen, biochemical, small-molecule microarray, 635/667 nm fluorescence (AID 1153).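 Note: score merges spot fluorescence with signal-to-noise ratio from the scanned slide images.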 Conditions: higher = more signal.
A short description of assay [3]: PSAC antagonists in infected red cells, primary screen, cell-based, P. falciparum Indochina, OD700, 1 h (AID 1154). Conditions: P. falciparum Indochina infected RBC osmotic lysis, higher = more signal, called active from +8 up or from −8 down.
Assay [4] can be described thus: PSAC antagonists in infected red cells, primary screen, cell-based, P. falciparum Indochina, OD700, 2 h (AID 1155).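 Note: lysis reports solute entry through the parasite surface anion channel PSAC; channel blockers reduce lysis of infected cells.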 The conditions noted are these: P. falciparum Indochina infected erythrocytes, osmotic lysis OD700; higher = more signal, called active from +8 up or from −8 down.
A short description of assay [5]: osmotic lysis modulators in infected erythrocytes, primary screen, PSAC antagonist project, cell-based, P. falciparum Indochina, OD700, 3 h (AID 1156). The conditions noted are these: higher = more signal, called active from +8 up or from −8 down.
A short description of assay [6]: PSAC antagonists in infected red cells, primary screen, cell-based, P. falciparum Indochina, OD700, 18 h (AID 1157). The conditions noted are these: P. falciparum Indochina infected erythrocytes, osmotic lysis OD700, 18 h; higher = more signal, called active from +8 up or from −8 down.
The nature of assay [7]: modulators of S6 phosphorylation in cells, primary screen, cell-based, A549, cytoblot, luminescence, serum-stimulated (AID 1158).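 Note: serum-stimulated A549 lung adenocarcinoma cells; signal is phosphorylated S6 detected by cytoblot immunostaining with HRP secondary.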 The conditions noted are these: A549 phospho-S6 cytoblot, 5 h, higher = more signal.
Assay [8] concerns the target NADPH oxidase 2 (Homo sapiens) (UniProt P04839). Description: NOX2-dependent H2O2 signal modulators, primary screen, NOX inhibitor project, cell-based, HEK293-NOX2, PMA-stimulated, Amplex Red fluorescence (AID 1159). Note: test concentration not given here. The conditions noted are these: 45 min, higher = more signal, called active from +8 up or from −8 down.
Assay [9] concerns the target NADPH oxidase 4 (Homo sapiens) (UniProt Q9NPH5). Description: NOX4-dependent H2O2 signal modulators, primary screen, NOX inhibitor project, cell-based, HEK293-NOX4, tetracycline-induced, Amplex Red fluorescence (AID 1160). Conditions: 45 min, higher = more signal, called active from +8 up or from −8 down.
Assay [10] deals with NADPH oxidase 5 (Homo sapiens) (UniProt Q96PH1). Description: NOX5-dependent H2O2 signal modulators, primary screen, NOX inhibitor project, cell-based, HEK293-NOX5, Amplex Red fluorescence (AID 1161). The conditions noted are these: HEK293-NOX5, ionomycin, 45 min, higher = more signal.
The nature of assay [11]: A549 cell viability effects, profiling panel, calcein-AM fluorescence, 48 h, basal (AID 1162). Note: test concentration not given here. Conditions: higher = more signal.
Assay [12] in a line: adipocyte viability effects, profiling panel, cell-based, 3T3-L1 adipocytes, calcein-AM fluorescence, 48 h, basal (AID 1163). Note: test concentration not given here. The conditions noted are these: 3T3-L1 adipocytes viability, higher = more signal.
The nature of assay [13]: HepG2 cell viability effects, profiling panel, calcein-AM fluorescence, 48 h, basal (AID 1164). Note: test concentration not given here. The conditions noted are these: higher = more signal.
Assay [14] can be described thus: MM1S cell viability effects, profiling panel, calcein-AM fluorescence, 48 h, basal (AID 1165).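 Note: viability of MM1S multiple myeloma cells under basal unstimulated conditions; test concentration not given here.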 The conditions noted are these: higher = more signal.
Assay [15] can be described thus: basal RPMI8226 viability, no added stimulus, profiling panel, cell-based, calcein-AM fluorescence, 48 h, PK04 Diversity Set (AID 1166).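 Note: cells grown under basal conditions without added stimulus; test concentration not given here.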 Conditions: RPMI8226 myeloma viability, higher = more signal.
The nature of assay [16]: basal HepG2 mitochondrial membrane potential changes, profiling panel, cell-based, JC-1 fluorescence, 24 h, 100 nL compound (AID 1167). Note: test concentration not given here. Conditions: higher = more signal.
Assay [17] can be described thus: basal 3T3-L1 adipocyte mitochondrial potential changes, profiling panel, cell-based, JC-1 fluorescence, 3T3-L1 adipocytes, 24 h, 100 nL compound (AID 1168). Note: test concentration not given here. The conditions noted are these: JC-1 mitochondrial fluorescence, higher = more signal, called active from +8 up or from −8 down.
Assay [18] in a line: basal RPMI8226 mitochondrial membrane potential changes, profiling panel, cell-based, JC-1 fluorescence, 24 h, 100 nL compound (AID 1169). Note: test concentration not given here. Conditions: RPMI8226 myeloma, JC-1 mitochondrial potential fluorescence, higher = more signal.
A short description of assay [19]: basal MM1S mitochondrial membrane potential changes, profiling panel, cell-based, JC-1 fluorescence, 24 h, 100 nL compound (AID 1170). Note: test concentration not given here. The conditions noted are these: higher = more signal.
A short description of assay [20]: A549 lung cancer cell viability effects, profiling panel, resazurin fluorescence, 24 h, PK04 Diversity Set (AID 1171). Note: test concentration not given here. The conditions noted are these: higher = more signal, called active from +8 up or from −8 down. (Alamar Blue is a resazurin reagent that responds to reducing activity.)

The structures appear in SMILES notation. Calls of active or inactive are those of the source.

Among the data in PubChem BioAssay are z-score and composite z-score values, retold here.

Chain of NADPH oxidase 4 (Homo sapiens) (Q9NPH5 whole entry, looked up): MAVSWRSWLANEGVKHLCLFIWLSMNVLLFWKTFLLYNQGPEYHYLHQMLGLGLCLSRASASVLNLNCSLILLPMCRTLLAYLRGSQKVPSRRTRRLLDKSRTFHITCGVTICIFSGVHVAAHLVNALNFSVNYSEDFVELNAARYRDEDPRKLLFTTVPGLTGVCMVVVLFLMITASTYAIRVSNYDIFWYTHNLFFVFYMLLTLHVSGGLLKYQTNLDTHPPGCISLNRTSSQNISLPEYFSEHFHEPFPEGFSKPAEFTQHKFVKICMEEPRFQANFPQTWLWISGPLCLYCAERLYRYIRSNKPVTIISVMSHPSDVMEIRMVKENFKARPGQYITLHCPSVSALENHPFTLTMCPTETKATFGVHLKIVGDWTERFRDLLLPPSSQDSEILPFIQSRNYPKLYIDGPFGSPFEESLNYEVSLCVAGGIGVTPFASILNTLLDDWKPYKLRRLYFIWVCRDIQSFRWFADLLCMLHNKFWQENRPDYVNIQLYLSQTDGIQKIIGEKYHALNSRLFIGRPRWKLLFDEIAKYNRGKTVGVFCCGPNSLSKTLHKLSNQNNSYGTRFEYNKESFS
Chain of NADPH oxidase 5 (Homo sapiens) (Q96PH1 whole entry, looked up): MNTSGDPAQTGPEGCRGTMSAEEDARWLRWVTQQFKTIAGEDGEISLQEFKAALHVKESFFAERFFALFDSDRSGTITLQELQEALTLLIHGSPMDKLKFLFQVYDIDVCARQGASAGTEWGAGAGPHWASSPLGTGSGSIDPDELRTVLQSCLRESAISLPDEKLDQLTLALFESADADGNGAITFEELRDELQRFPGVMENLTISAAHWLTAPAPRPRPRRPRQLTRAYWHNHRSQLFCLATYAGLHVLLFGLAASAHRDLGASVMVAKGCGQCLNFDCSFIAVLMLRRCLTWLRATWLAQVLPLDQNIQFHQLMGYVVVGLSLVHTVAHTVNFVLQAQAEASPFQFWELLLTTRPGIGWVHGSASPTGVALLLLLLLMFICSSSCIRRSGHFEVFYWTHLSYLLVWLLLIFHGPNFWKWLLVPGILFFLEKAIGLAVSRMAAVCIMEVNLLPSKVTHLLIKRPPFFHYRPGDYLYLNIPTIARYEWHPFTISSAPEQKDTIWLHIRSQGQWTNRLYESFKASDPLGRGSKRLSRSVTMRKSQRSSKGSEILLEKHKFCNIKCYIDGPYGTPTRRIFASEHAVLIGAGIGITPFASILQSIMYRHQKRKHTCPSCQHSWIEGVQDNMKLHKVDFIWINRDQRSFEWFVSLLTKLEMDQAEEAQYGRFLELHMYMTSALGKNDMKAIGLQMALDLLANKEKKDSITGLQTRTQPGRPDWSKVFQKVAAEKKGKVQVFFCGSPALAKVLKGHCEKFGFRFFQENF
Chain of NADPH oxidase 2 (Homo sapiens) (P04839 whole entry, looked up): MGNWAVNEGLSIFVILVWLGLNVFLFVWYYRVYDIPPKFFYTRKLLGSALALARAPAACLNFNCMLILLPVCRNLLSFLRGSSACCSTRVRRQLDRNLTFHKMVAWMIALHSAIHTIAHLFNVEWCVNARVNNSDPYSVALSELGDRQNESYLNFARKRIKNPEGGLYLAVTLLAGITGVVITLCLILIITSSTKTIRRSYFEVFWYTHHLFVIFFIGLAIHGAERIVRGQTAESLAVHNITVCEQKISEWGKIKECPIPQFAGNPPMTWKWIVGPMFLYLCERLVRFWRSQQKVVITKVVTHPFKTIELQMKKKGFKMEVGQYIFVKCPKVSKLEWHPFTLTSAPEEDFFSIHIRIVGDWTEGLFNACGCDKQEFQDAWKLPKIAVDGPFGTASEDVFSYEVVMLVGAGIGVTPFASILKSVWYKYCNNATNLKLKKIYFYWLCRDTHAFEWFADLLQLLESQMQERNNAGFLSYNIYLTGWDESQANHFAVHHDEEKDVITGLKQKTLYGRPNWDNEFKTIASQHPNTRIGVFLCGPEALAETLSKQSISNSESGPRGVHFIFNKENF

`CO[C@H]1O[C@H](CO)[C@@H](OC(=O)Nc2ccccc2-c2ccccc2)[C@H](OC(=O)Nc2ccccc2-c2ccccc2)[C@H]1OC(=O)Nc1ccccc1-c1ccccc1`: the z-score was 0.236 (inactive) in [1]; 3.93 (inactive) in [3]; 1.27 (inactive) in assay [4]; -0.623 (inactive) in [5]; 1.16 (inactive) in assay [6]; 0.311 in [7]. Moreover, the z-score in [8] was 1.26 (inactive); in [9] it was -0.874 (inactive); in [10], -0.439; in assay [11] it was -1.46; in [12], 1.22; in [13], -1.31. For the same molecule, the z-score in [14] was -1.4; in assay [15], -1.44; in assay [16], -0.0136; in [17] it was 0.908 (inactive); in assay [18], -0.87; in [19], 0.116. For the same molecule, the z-score in assay [20] was -2.56 (inactive). For the same molecule, in assay [2], the composite z-score was determined as 0.427.
`C=CCCN(CC#C[C@H]1Oc2ccccc2S(=O)(=O)N2CCC[C@@H]12)S(=O)(=O)c1ccc(C)cc1`: the z-score in [1] is -1.88 (inactive); in assay [3], 3.75 (inactive); in [4], 0.451 (inactive); in assay [5], 0.123 (inactive); in assay [6], 0.182 (inactive); in [7], -0.23. In addition, the z-score in [8] was 0.744 (inactive); in assay [9], -1.54 (inactive); in [10] it was -0.909; in [11], 0.436; in [12], -0.257; in assay [13], -0.383. For the same molecule, the z-score in assay [14] is -3.21; in [15], -1.77; in assay [16], 0.825; in [17] it was -0.184 (inactive); in [18], -0.972; in assay [19] it was -1.5. The z-score in assay [20] is 0.967 (inactive). The molecule further displayed a composite z-score in assay [2] of 0.0443.
As to `CN(C)CCCC[C@@H]1NC(=O)[C@H]2C[C@@H](C(=O)NCCCCCNC(=O)CS)[C@@H](c3ccc(O)cc3)N2C1=O`, the z-score is 0.445 (inactive) in assay [1]; 0.93 (inactive) in assay [3]; 0.683 (inactive) in [4]; -0.988 (inactive) in [5]; 0.153 (inactive) in [6]; -0.0137 in assay [7]. Also, the z-score in assay [8] was 0.394 (inactive); in [9], -0.265 (inactive); in assay [10] it was 0.877; in [11] it was -0.294; in assay [12], -0.478; in assay [13], -0.0888. The z-score was 0.201 in [14]; -0.285 in [15]; 1.68 in assay [16]; -0.143 (inactive) in assay [17]; -0.319 in assay [18]; 0.543 in assay [19]. Further, the z-score in assay [20] was -0.358 (inactive). Besides, the composite z-score in assay [2] was -0.0196.
Take `Cc1cc(C)c(C(O)C2C=CC3C(=O)NC(=O)C3N2Nc2ccccn2)c(C)c1` (stereo not given): the z-score in [1] is -1.14 (inactive); in assay [3], 1.02 (inactive); in assay [4], 0.742 (inactive); in assay [5] it was -0.0209 (inactive); in [6], 1.07 (inactive); in [7] it was -1.25. The z-score in assay [8] is -1.49 (inactive); in assay [9], -1.33 (inactive); in assay [10], -2.12; in assay [11], -0.948; in assay [12], -0.397; in assay [13] it was 0.359. The z-score in [14] was 0.22; in assay [15], 0.066; in assay [16], -0.767; in assay [17] it was -0.363 (inactive); in assay [18], -0.188; in assay [19], -0.0615. Besides, the z-score in assay [20] was -0.875 (inactive). The molecule further yielded a composite z-score in [2] of 0.469.
Take `C=CCNC(=O)[C@H]1[C@@H]2C(=O)O[C@@H](c3ccccc3)[C@@H](c3ccccc3)N2[C@@H](c2ccc(OCCO)cc2)[C@]12C(=O)N(C(=O)OCCOC)c1ccc(C#CC3(O)CCCCCC3)cc12`: the z-score in assay [1] was 0.838 (inactive); in assay [3] it was 1.92 (inactive); in [4], 0.742 (inactive); in assay [5], 0.0102 (inactive); in assay [6] it was 0.509 (inactive); in assay [7], 0.0127. Moreover, the z-score was 1.56 (inactive) in assay [8]; 0.972 (inactive) in [9]; 1.02 in [10]; 1.13 in assay [11]; 1.61 in assay [12]; 0.388 in [13]. In addition, the z-score in [14] was -0.963; in assay [15], -2.4; in assay [16], -0.898; in assay [17], 1.71 (inactive); in [18], -0.774; in assay [19], -0.988. In assay [20], the z-score is 0.454 (inactive). For the same molecule, the composite z-score in assay [2] was 0.658.
